# High-throughput results (PubChem)
# p53ts 39C tox: cytotoxicity in p53ts cells at nonpermissive temperature; 130,000 compounds, 1.5% hits; AID 902; Potency, µM (doses to about 46.1 µM), inactives show top-dose activity change, negative = cell killing, hits mostly cytotoxic; H1299-p53A138V viability at 39C, ATP luminescence, 24 h; also: % is scaled to controls: 0 for no effect and ±100 for the full control effect; nearly all actives have a fitted effect of over 55% in size
# p53ts 32C kill: p53ts cell cytotoxicity, permissive temperature | AID 924 | 130,000 compounds, 0.93% hits | H1299-p53A138V at 32C, ATP luminescence viability, 24 h | Potency, µM (series often up to 46.1 µM), for the others: at the highest dose activity change, negative = cytotoxicity, usual class: cytotoxic;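 also: 0% = DMSO and -100% = full killing by reference compound; nearly all actives have a fitted effect of over 55% in size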
#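 H1299-p53 A138V cells (temperature-sensitive p53) exposed 24 h to up to 46 uM compound at 32C, where p53 is wild-type in conformation. Viability read as ATP luminescence and normalised to DMSO and 100 uM tamoxifen. AC50 fitted with the Hill equation.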
# Imprint erasure: genomic imprint erasure induction. mouse ES Peg3-LacZ reporter, beta-gal luminescence, 40 h. Potency, µM (top dose mostly 60.7 µM), without a hit: at the highest dose activity change, positive = activation, actives largely listed as activators. 110,000 compounds, 0.02% hits
#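 Readout: BetaGlo luminescence (5 min, room temp) for LacZ from the normally silent maternal Peg3 allele in female Peg3LacZ-Neo ES cells. Cells 300/well, 40 h, 37C, 5% CO2. Data normalized per plate to negative controls.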
# Starred values were filed as active, the others as inactive; ? = inconclusive; . = no result given; [ ] = another dose, or the depositor's remark. The list is not random: actives were taken first. Their share in the collection is about 1.8%. Calls follow the shape of the dose curve; as a rule, active = well fitted curve in the direction sought with a large enough effect; inconclusive = small, poorly fitted or top-dose-only effect, or another doubt; inactive = no such curve, though single readings can be large; an effect the other way counts as inactive or inconclusive. Potency is read from the fitted curve at half-maximal effect.
SMILES,p53ts 39C tox,p53ts 32C kill,Imprint erasure
Cc1ccc2nc(-c3c[nH]c4ccccc34)c(Nc3ccccc3C)n2c1,6.1%,-0.9%,-8.6%[10.9 µM]
C#CCN1C(=O)C(O)(CC(=O)c2ccc(OC)c(OC)c2)c2cc(Br)ccc21 (stereo not drawn),-26.0%,-4.1%,-7.2%[10.9 µM]
Cc1ccc(CNc2nc(-c3ccco3)nn2C(=O)c2ccccc2[N+](=O)[O-])cc1,10µM*,?,-21.5%[10.9 µM]
Cc1ccc(C(=O)Nc2onc3c2CCCC3)cc1,6.31µM*,3.98µM*,-15.2%[10.9 µM]
COC(=O)C(C(C)=O)C(=O)C(Cc1ccccc1)NC(=O)OCc1ccccc1 (stereo not drawn),5.6%[9.22 µM],-5.5%[9.22 µM],.
CO[C@@H]1/C=C\CC(=O)N[C@@H](C)C(=O)OC[C@H](NS(=O)(=O)c2ccc(C)cc2)[C@H](C)/C=C\CC(=O)OC[C@H]1C,9.2%[9.22 µM],2.6%[9.22 µM],.
Cc1cc(C)n2nc(SCC(=O)Nc3cc(Cl)ccc3C)nc2n1,11.2%,0.5%,10.0%[10.9 µM]
CC1=C(C(=O)OC2CCCC2)C(c2ccccc2C(F)(F)F)CC(=O)N1 (stereo not drawn),-24.3%,16.4%,-15.4%[10.9 µM]
Cc1ccc(Cl)cc1NS(=O)(=O)c1ccc2oc(=O)c3ncn(C)c3c2c1,20µM*,?,-4.1%[10.9 µM]
COc1ccccc1NC(=O)C1=C(C)Nc2nc(SCc3ccccc3)nn2C1c1cccnc1 (stereo not drawn),13.0%,-1.6%,-5.7%[10.9 µM]
CSCCNC(=O)c1ccc(C(C)(C)C)cc1,?,10µM*,-58.5%
O=C(Cc1ccccc1)Nc1ccc(NC(=O)c2ccco2)nc1,-19.0%,-17.0%,-12.6%
CN(C)C(=O)c1ccc(-c2nc(N3CCOCC3)c3ccccc3n2)cc1,-9.8%,?,?
Cc1cc(NS(=O)(=O)c2ccc3nc(-c4ccccc4)[nH]c3c2)ccc1Br,?,18.2%,-8.7%[10.9 µM]
Cc1ccc2nc(CN3CCN(S(=O)(=O)c4ccc(F)cc4)CC3)oc2c1,-0.7%,11.1%,-7.0%[10.9 µM]
Cc1cccc(C(=O)Nc2nc3c(s2)CCCC3)c1,12.6µM*,10µM*,-28.3%[10.9 µM]
COc1ccc(C(C)C)cc1S(=O)(=O)NCCc1c(C)[nH]c2c(Cl)cccc12,?,0.0%,-9.1%[10.9 µM]
COCCn1c(=O)c(-c2ccccc2)nc2cnc(N3CCN(C)CC3)nc21,5.1%,4.6%,-0.3%
Cc1ccc(-c2nc3ccccc3s2)cc1NC(=O)COc1ccccc1,-24.8%,-9.0%,-11.7%[10.9 µM]
COc1ccc(-c2cc(C(=O)N3CCN(c4ccccn4)CC3)c3ccccc3n2)cc1,12.6µM*,12.6µM*,-20.9%
COc1cc(NC(=O)c2cc3c(s2)-c2ccccc2OC3)cc(OC)c1OC,?,12.6µM*,-9.5%[10.9 µM]
COc1cccc(-c2oc3ccc(C)cc3c(=O)c2O)c1,10µM*,?,-11.5%[10.9 µM]
OC[C@H]1O[C@@H](n2cnc3c(NCCc4ccccc4)ncnc32)[C@H](O)[C@H]1O,-12.1%,11.3%,-21.3%
O=S1(=O)C=C(Sc2nc3ccccc3s2)c2ccccc21,?,12.6µM*,-36.1%
Cc1ccccc1-c1nc(N2CCNCC2)c2ccccc2n1,-14.3%,6.0%,-24.1%
SMILES,p53ts 39C tox,p53ts 32C kill,Imprint erasure
COc1ccc(NC(=O)c2cc3n(n2)C(C(F)(F)F)CC(c2ccco2)N3)cc1 (stereo not drawn),4.7%,-1.1%,-5.9%
COc1ccc(N2CCN(CCCNC(=O)c3cc(Nc4ccccc4OC)nc4ccccc34)CC2)cc1,?,1.0%,-20.5%[10.9 µM]
CCOc1ccc(C(=O)c2oc3ccccc3c2NC(=O)Cc2coc3cc(C)cc(C)c23)cc1,24.7%,1.8%,-1.6%[10.9 µM]
COc1cc(Cl)c(C)cc1NC(=O)c1ccc2c(Cl)c3c(nc2c1)CCC3,-11.5%,-10.1%,?
O=C(Nc1ccc(C(F)(F)F)cc1)c1cc(S(=O)(=O)NC2CCCCCC2)ccc1F,?,28.3%,-12.8%[10.9 µM]
CCOC(=O)c1cccc(NC(=O)c2cnccn2)c1,-10.1%,-1.5%,-34.8%
COC(=O)c1ccccc1NC(=O)CSc1nnc(-c2ccc(C)cc2)o1,5.1%,4.4%,.
CCN1CCN(c2cc(C)c3cc(NC(=O)c4cc(OC)cc(OC)c4)ccc3n2)CC1,2.51µM*,?,-12.0%[10.9 µM]
CN(C)c1ccc(-c2nccc(Nc3ccc(F)cc3)n2)cc1,?,-17.0%,?
Cc1ccc(S(=O)(=O)c2nc(-c3ccc(F)cc3)oc2SCC(N)=O)cc1,-7.3%,2.7%,-3.4%
CCC(=O)C1=C(c2ccc(F)cc2)N(C(=O)CC)n2cnnc2S1,66.3%,8.6%,-36.4%[10.9 µM]
CCOc1ccc(-c2cc(C(=O)NCCc3ccc(OC)c(OC)c3)c3c(-c4ccc(F)cc4)[nH]nc3n2)cc1,?,-24.3%,-19.7%[10.9 µM]
CCOC(=O)C1CCN(c2c(NCc3ccc(C(=O)O)cc3)c(=O)c2=O)CC1,1.9%,7.3%,?
O=C(c1ccc2c(c1)N(Cc1ccccc1)C(=O)c1ccccc1S2(=O)=O)N1CCN(c2ccccn2)CC1,-22.6%,-28.9%,-9.0%[10.9 µM]
COc1ccccc1-c1cc(C(=O)Nc2c(C)nn(Cc3ccc(Cl)cc3)c2C)no1,12.6µM*,?,-10.6%[10.9 µM]
CN(C)c1ccc(-c2nc(-n3ccnc3)c3ccccc3n2)cc1,12.6µM*,10µM*,-79.4%
Cc1nc2cc(NC(=O)N3c4ccccc4CC3C)ccc2n1C (stereo not drawn),5.01µM*,6.31µM*,-66.2%
N#C/C(=C\c1ccc(-c2ccc(Cl)c(C(=O)O)c2)o1)c1nc2ccccc2[nH]1,-9.1%,?,-9.7%[10.9 µM]
COc1ccc2nc(NCCCO)[nH]c2c1,16.3%,-0.4%,.
COc1cccc(NC(=O)CNC(=O)Cn2c(C)cc3ccccc3c2=O)c1,18.0%,4.6%,15.1%[10.9 µM]
COc1cccc(CN(C(=O)c2oc3cc(C)ccc3c2C)C2CCS(=O)(=O)C2)c1 (stereo not drawn),1.3%,9.9%,-5.7%[10.9 µM]
O=C(Cn1c(=O)n(-c2ccccc2)c(=O)c2c3c(sc21)CCCC3)Nc1ccccc1,12.6µM*,?,5.9%[10.9 µM]
N#Cc1cccc(-c2nc(NCc3ccccc3)c3ccccc3n2)c1,-14.3%,-0.4%,-17.4%
COCCN=C1OC(=O)N2C(=O)C3=C4C(C[C@H]5C(=O)N(CC(=O)OC)C(=O)[C@H]5[C@H]4[C@@]12Cc1ccccc1)[C@H]1C(=O)N(CC(=O)OC)C(=O)[C@H]1[C@H]3C (stereo partly drawn),-0.6%,2.8%,-8.6%
O=C(COc1ccccc1-c1nc(-c2ccccc2)no1)Nc1ccccc1[N+](=O)[O-],-14.8%,-12.1%,-17.5%[10.9 µM]
SMILES,p53ts 39C tox,p53ts 32C kill,Imprint erasure
CN1CCN(C2Cc3ccccc3Sc3ccc(S)cc32)CC1 (stereo not drawn),.,.,-9.1%
CCC1=C2CC[C@H]3C(=O)N(CC(=O)OC)C(=O)[C@H]3[C@H]2[C@@]2(C)C(=NCCc3c[nH]c4ccccc34)OC(=O)N2C1=O,-1.1%,1.7%,-1.4%
CC(C)C(=O)Nc1ccc(NC(=O)c2ccccn2)cn1,12.6µM*,7.94µM*,-84.0%
C=Cc1ccc(Cn2c(C(=O)O)c(CNCCc3ccccc3)c3ccc(C)cc32)cc1,?,38.4%,4.7%[10.9 µM]
Cc1ccc2scc(N3CCCC(C)C3)c(=O)c2c1 (stereo not drawn),?,12.6µM*,-10.0%[10.9 µM]
Cc1ccc(CNS(=O)(=O)c2ccc3[nH]c4c(c3c2)CCCC4)cc1,.,-6.8%,.
COc1cccc2oc(SC)cc(=O)c12,.,.,-94.7%[97.3 µM]
O=C(Nc1ccc(F)cc1)c1csc2c1CCCCC2,?,15.8µM*,-6.5%[10.9 µM]
COc1ccccc1C(=O)Nc1onc2c1CCCC2,-28.4%,?,-48.4%[10.9 µM]
O=C(COc1ccc(Cl)cc1)NCCc1csc(-c2ccc(C(F)(F)F)cc2)n1,?,-0.5%,-4.9%[10.9 µM]
COc1ccc(C(=O)Nc2cccc(C)c2)cc1,5.01µM*,6.31µM*,-87.4%
O=C(NCc1ccccc1Cl)C1CCC(CNS(=O)(=O)c2ccc(Br)s2)CC1 (stereo not drawn),12.6µM*,?,-12.9%[10.9 µM]
CCCCOc1ccccc1CC1C(=O)Nc2ccc(Br)cc21 (stereo not drawn),12.6µM*,?,-19.7%[10.9 µM]
